According to PubChem BioAssay (Tox21):
Inconclusive results are not listed. Activity calls are given as the source filed them. Unless noted, the call rests on the fitted dose curve.

Experiments:
[1] = Nuclear factor erythroid 2-related factor 2/antioxidant responsive element (Nrf2/ARE) small molecule agonists: qHTS cell viability counter screen in human keratinocytes (AID 1919968; active means well fitted curve in the direction sought with a large enough effect in the repeat runs; an effect the other way counts as inactive or inconclusive; further: nearly all actives have a fitted effect of over 55% in size)
Procedure, shortened: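 In human HaCaT keratinocytes stably expressing an ARE-driven luciferase, compound exposure lasted 23 h at 37 C under 5% CO2. Viable cells are quantified with a protease-based fluorogenic reagent (CellTiter-Fluor) read 1 h after addition.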

[2] = Nuclear factor erythroid 2-related factor 2/antioxidant responsive element (Nrf2/ARE) small molecule agonists: luciferase reporter gene qHTS assay in human keratinocytes (AID 1919969); further: nearly all actives have a fitted effect of over 35% in size
[3] = molecular target: Gonadotropin-releasing hormone receptor (Homo sapiens) (UniProt P30968); experiment: Human gonadotropin-releasing hormone receptor (GnRHR) small molecule agonists, calcium flux assay in GnRHR-HEK293 cells (AID 1920063); further: nearly all actives have a fitted effect of over 35% in size
Sequence of Gonadotropin-releasing hormone receptor (Homo sapiens) (P30968 whole entry, looked up): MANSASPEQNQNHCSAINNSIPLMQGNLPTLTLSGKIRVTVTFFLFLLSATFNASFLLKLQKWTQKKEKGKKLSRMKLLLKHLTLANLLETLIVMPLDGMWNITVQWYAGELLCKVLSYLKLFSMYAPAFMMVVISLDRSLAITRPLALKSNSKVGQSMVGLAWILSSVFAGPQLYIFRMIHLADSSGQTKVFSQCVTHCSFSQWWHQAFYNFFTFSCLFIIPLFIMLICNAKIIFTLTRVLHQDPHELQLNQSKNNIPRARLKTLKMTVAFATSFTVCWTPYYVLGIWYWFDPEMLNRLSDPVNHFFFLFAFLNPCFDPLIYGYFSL
Procedure, shortened: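 Intracellular calcium rise is the read-out: engineered human GnRHR HEK293 cells, dye-loaded, are exposed to DMSO-dissolved compounds and fluorescence at Ex/Em 480/540 is tracked for 3 min.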

[4] = molecular target: KiSS-1 receptor (Homo sapiens) (UniProt Q969F8); experiment: Human kisspeptin (KISS1R) small molecule agonists, calcium flux assay in KISS1R-HEK293 cells (AID 1920064; active means well fitted curve in the direction sought with a large enough effect in the repeat runs; an effect the other way counts as inactive or inconclusive)
Sequence of KiSS-1 receptor (Homo sapiens) (Q969F8 whole entry, looked up): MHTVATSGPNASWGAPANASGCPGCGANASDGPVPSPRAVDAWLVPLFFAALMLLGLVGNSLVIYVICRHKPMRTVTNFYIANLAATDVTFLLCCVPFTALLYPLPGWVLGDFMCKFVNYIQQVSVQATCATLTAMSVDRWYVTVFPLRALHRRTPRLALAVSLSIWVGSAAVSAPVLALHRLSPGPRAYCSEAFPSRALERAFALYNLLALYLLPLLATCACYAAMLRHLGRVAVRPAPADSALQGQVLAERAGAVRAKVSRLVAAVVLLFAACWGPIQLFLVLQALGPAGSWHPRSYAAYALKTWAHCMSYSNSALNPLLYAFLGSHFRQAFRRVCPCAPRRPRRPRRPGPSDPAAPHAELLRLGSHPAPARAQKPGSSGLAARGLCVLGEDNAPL
Procedure, shortened: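 Concentration-response testing used 15 concentrations in triplicate on human KISS1R-expressing HEK293 cells. Calcium-dependent fluorescence (Ex/Em 480/540) was followed kinetically for 3 min after compound transfer.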

[5] = G protein-coupled receptor (GPCR) small molecule agonists, calcium flux assay: HEK293 wild type cell line counter screen (AID 1920065)
Procedure, shortened: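 Fluorescence intensity signals activation. After overnight (18 h) culture and a 1 h calcium dye load at 37 C, compounds are added by pin tool and the plate read at 480/540 nm for 3 min in 1 s steps.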

[6] = p53 small molecule agonists, cell-based qHTS assay with human liver microsomes (AID 1963577);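 further: p53 response element beta-lactamase reporter cells with liver microsomes plus NADPH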
Procedure, shortened: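 Steps: plate p53RE-bla cells, incubate 5 h at 37 C; add compound in DMSO; add microsomes (0.5 mg/mL final) and NADPH (0.5 mg/mL final); incubate 16 h at 37 C; add LiveBLAzer, 2 h RT; read fluorescence.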

[7] = p53 small molecule agonists, cell-based qHTS assay with rat liver microsomes (AID 1963578)
Procedure, shortened: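 Metabolic activation is supplied by rat liver microsomes with NADPH (each 0.5 mg/mL final). p53RE-bla cells incubate with compound 16 h at 37 C; reporter activity is measured by LiveBLAzer fluorescence.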

[8] = p53 small molecule agonists, cell-based qHTS assay with human liver microsomes: qHTS cell viability counter screen (AID 1963579); further: nearly all actives have a fitted effect of over 45% in size
Procedure, shortened: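 After the 460/530 nm beta-lactamase read, CellTiter-Glo was added to the same wells and luminescence measured after 30 min at room temperature, giving viability of p53RE-bla cells treated 16 h with compounds plus microsomes and NADPH.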

[9] = p53 small molecule agonists, cell-based qHTS assay with rat liver microsomes: qHTS cell viability counter screen (AID 1963580); further: nearly all actives have a fitted effect of over 45% in size
Procedure, shortened: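 After the beta-lactamase ratio was read, CellTiter-Glo was added to the same wells and luminescence measured at 30 min; cells had been treated 16 h at 37 C with compounds, rat liver microsomes and NADPH (0.5 mg/mL final each).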

[10] = p53 small molecule agonists, cell-based qHTS assay: qHTS cell viability counter screen (AID 1963581); further: nearly all actives have a fitted effect of over 45% in size
Procedure, shortened: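 Luminescence from CellTiter-Glo, reflecting ATP content, serves as the cytotoxicity measure; it is taken after the 2 h reporter substrate step in HCT-116 p53RE-bla cells dosed for 16 h at 37 C.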

[11] = p53 small molecule agonists, cell-based qHTS assay (AID 1963582; active means well fitted activation curve with a large enough effect in the signal ratio in the repeat runs, not every such curve was filed as active; the % refers to the signal ratio)
Procedure, shortened: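 After plating, p53RE-bla cells sat 5 h in the incubator; compounds or DMSO vehicle were pinned in; a 16 h incubation at 37 C followed; FRET substrate was added and, 2 h later at RT, fluorescence was measured.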

[12] = molecular target: 5-hydroxytryptamine receptor 2A (Homo sapiens) (UniProt P28223); experiment: 5-hydroxytryptamine receptor 2A (HTR2A) small molecule antagonists, cell-based qHTS assay (AID 1963586); further: nearly all actives have a fitted effect of over 45% in size
Sequence of 5-hydroxytryptamine receptor 2A (Homo sapiens) (P28223 whole entry, looked up): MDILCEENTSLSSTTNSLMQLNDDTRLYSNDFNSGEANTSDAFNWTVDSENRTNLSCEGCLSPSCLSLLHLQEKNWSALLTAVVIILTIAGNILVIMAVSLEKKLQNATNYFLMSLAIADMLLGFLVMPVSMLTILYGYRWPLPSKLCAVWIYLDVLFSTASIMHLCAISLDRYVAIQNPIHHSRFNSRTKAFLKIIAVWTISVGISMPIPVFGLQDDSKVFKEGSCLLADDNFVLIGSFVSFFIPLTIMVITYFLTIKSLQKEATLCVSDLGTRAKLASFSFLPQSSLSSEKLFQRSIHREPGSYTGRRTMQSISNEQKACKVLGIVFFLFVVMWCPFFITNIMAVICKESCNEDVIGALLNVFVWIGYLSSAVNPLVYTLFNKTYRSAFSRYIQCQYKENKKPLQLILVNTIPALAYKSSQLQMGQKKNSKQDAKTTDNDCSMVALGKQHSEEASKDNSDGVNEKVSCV
Procedure, shortened: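 CHO cells stably expressing human HTR2A were plated for 18 h at 37 C, then loaded with calcium dye for 1 h. Compounds were preincubated 5 min at room temperature before DOI (4 nM solution) was added. Kinetic fluorescence was read for 3 min.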

[13] = molecular target: 5-hydroxytryptamine receptor 2A (Homo sapiens) (UniProt P28223); experiment: 5-hydroxytryptamine receptor 2A (HTR2A) small molecule agonists, cell-based qHTS assay (AID 1963587); further: nearly all actives have a fitted effect of over 30% in size
Procedure, shortened: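 CHO cells stably expressing human HTR2A, plated 18 h, loaded with calcium dye 1 h at 37 C. Agonist mode: compounds added and intracellular calcium fluorescence recorded kinetically for 2 min at 1 sec intervals.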

[14] = molecular target: Muscarinic acetylcholine receptor M1 (Homo sapiens) (UniProt P11229); experiment: Cholinergic receptor muscarinic 1 (CHRM1) small molecule antagonists, cell-based qHTS assay (AID 1963588); further: nearly all actives have a fitted effect of over 40% in size
Sequence of Muscarinic acetylcholine receptor M1 (Homo sapiens) (P11229 whole entry, looked up): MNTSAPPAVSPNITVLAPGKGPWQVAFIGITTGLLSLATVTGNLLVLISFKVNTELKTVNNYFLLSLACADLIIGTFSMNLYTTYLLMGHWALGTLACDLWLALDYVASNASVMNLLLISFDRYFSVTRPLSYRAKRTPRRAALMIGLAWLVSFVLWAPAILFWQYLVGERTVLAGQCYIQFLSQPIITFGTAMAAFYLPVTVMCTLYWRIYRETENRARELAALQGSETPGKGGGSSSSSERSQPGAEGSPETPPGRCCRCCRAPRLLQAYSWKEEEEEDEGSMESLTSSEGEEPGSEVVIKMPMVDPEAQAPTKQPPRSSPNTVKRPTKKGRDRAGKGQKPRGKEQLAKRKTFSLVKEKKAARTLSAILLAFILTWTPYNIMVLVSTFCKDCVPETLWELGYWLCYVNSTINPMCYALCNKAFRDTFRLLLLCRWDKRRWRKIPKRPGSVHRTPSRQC
Procedure, shortened: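 Compounds were tested at 15 concentrations in three independent runs. Dye-loaded CHRM1-CHO cells were exposed 5 min at room temperature before stimulation by acetylcholine added at 50nM. Intracellular calcium was read kinetically on FDSS for 3 min.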

[15] = molecular target: Muscarinic acetylcholine receptor M1 (Homo sapiens) (UniProt P11229); experiment: Cholinergic receptor muscarinic 1 (CHRM1) small molecule agonists, cell-based qHTS assay (AID 1963589); further: nearly all actives have a fitted effect of over 35% in size
Procedure, shortened: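 Fluorescent calcium dye reports M1 activation in stably transfected CHO cells. Compounds, 15 concentrations, added after 1 h dye loading at 37 C; kinetic reading at 1 sec intervals.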

[16] = cAMP Responsive Elements (CRE) small molecule agonists, cell-based qHTS assay (AID 1963590)
Procedure, shortened: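 Compound exposure lasted 3 h at 37 C/5% CO2 in CRE-bla HEK 293T cells grown in assay medium with 10% dialyzed FBS and 25 mM HEPES. Reporter signal came from LiveBLAzer B/G FRET substrate, 2 h, room temperature.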

[17] = cAMP Responsive Elements (CRE) small molecule antagonists, cell-based qHTS assay (AID 1963591; active means well fitted inhibition curve with a large enough effect in the signal ratio in the repeat runs, not every such curve was filed as active; the % refers to the signal ratio)
Procedure, shortened: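 Stimulation used NKH477 at a final 0.25 uM for 3 h in compound-treated CRE-bla HEK293T cells, seeded 18 h beforehand. Reporter activity was measured with LiveBLAzer B/G FRET substrate after 2 h at room temperature.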

[18] = molecular target: Beta-2 adrenergic receptor (Homo sapiens) (UniProt P07550); experiment: Adrenergic beta2 receptor (ADRB2) small molecule antagonists, cell-based qHTS assay (AID 1963592); further: series mostly up to about 92 µM; nearly all actives have a fitted effect of over 50% in size
Sequence of Beta-2 adrenergic receptor (Homo sapiens) (P07550 whole entry, looked up): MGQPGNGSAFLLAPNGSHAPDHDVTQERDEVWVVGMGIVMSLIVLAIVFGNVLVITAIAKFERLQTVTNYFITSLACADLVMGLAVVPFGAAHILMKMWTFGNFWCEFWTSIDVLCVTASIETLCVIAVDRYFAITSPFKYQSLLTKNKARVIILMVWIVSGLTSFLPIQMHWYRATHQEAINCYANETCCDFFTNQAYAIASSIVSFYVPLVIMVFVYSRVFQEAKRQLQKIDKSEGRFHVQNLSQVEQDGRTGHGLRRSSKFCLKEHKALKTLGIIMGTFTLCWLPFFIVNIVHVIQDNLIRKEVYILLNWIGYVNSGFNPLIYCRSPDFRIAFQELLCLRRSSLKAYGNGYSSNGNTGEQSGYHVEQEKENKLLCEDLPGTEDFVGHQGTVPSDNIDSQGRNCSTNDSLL
Procedure, shortened: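 Assay format: CHO-ADRB2 cells, 18-20hr seeding at 37C/5% CO2, then compound plus 1nM isoproterenol agonist mix for 0.5hr RT. Homogeneous time-resolved fluorescence cAMP detection after 1hr, expressed as 665/615 nm ratio.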

[19] = molecular target: D(2) dopamine receptor (Homo sapiens) (UniProt P14416); experiment: Dopamine D2 receptor (DRD2) small molecule agonists, cell-based qHTS assay (AID 1963594); further: nearly all actives have a fitted effect of over 35% in size
Sequence of D(2) dopamine receptor (Homo sapiens) (P14416 whole entry, looked up): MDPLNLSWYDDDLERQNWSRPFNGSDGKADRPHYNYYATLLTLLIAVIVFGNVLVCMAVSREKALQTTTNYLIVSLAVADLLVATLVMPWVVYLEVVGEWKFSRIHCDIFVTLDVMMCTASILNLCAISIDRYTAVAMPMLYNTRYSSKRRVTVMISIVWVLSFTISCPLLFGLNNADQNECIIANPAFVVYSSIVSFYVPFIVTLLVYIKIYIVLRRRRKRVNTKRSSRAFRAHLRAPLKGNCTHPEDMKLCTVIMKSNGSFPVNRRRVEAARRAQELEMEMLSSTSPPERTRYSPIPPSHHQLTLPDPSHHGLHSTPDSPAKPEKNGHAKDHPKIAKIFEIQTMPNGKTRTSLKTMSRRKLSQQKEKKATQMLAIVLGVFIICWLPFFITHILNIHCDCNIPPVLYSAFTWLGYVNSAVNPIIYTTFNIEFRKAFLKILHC
Procedure, shortened: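 HEK293 cells stably expressing human DRD2, pre-treated with PDE inhibitor Ro20-1724 (0.1 mM final) and compound 10 min at room temperature, then stimulated with NKH477 (200nM […]) for 30 min. cAMP read by HTRF (665/620 nm).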

[20] = molecular target: D(2) dopamine receptor (Homo sapiens) (UniProt P14416); experiment: Dopamine D2 receptor (DRD2) small molecule antagonists, cell-based qHTS assay (AID 1963595; active means well fitted inhibition curve with a large enough effect in the signal ratio in the repeat runs, with a control signal flat; the % refers to the signal ratio)
Procedure, shortened: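 Antagonist mode in DRD2-HEK293 cells: after compound addition with 0.1 mM Ro20-1724, cells received quinpirole (12 nM) and NKH477 (200 nM) for 30 min at room temperature; HTRF cAMP read after 1 h detection.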

Measured: Potency

OCCCCCCCl
inactive: all assays above

CC(C)N=C=NC(C)C
inactive: all assays above

CC1=CC[C@H](CC=O)C1(C)C
not listed: [20]
inactive: all other assays above

C1CCCCC1
inactive: all assays above

O=C(O)CCC(=O)Nc1ccc(S(=O)(=O)Nc2nccs2)cc1
inactive: all assays above

N#Cc1cc(NC(=O)C(=O)O)c(Cl)c(NC(=O)C(=O)O)c1
inactive: all assays above

CC(C)CC(C)(N)C#N (stereo not drawn)
inactive: all assays above

CCOC(=O)CN
inactive: all assays above

Nc1cc(C(Cl)=C(Cl)Cl)c(S(N)(=O)=O)cc1S(N)(=O)=O
inactive: all assays above

CCC(C)C1N=C(C)C(C)S1 (stereo not drawn)
inactive: all assays above

O=C(O)C(S)C(S)C(=O)O (stereo not drawn)
inactive: all assays above

CCC(CO)(CO)CO
inactive: all assays above

CC(C)CCCC(C)CCCC(C)CCCCC(C)CCCC(C)CCCC(C)C (stereo not drawn)
inactive: all assays above

CC(C)c1ccc(C=O)cc1
not listed: [19]
inactive: all other assays above
